Results published in the supplement of paper PMC10849652.
About 7,900 targets were measured; listed, in parts, are those with a hit and a random draw of the rest. About 0.6% of all pairs of compound and target were hits. Values without a mark were called inactive.

Key:
Experiment in all cases: log2 fold change, soluble protein after heating vs DMSO (PISA); higher = thermal stabilisation; K562 cells, 10 uM, 30 min; active = over 0.2 and 3.5 SD of the protein, either way, in both replicates (recomputed)
[1] = compound: CS(=O)(=O)c1ccc(-c2cnc(N)c(C(=O)Nc3ccccc3)n2)cc1
Summary of the method: (§1)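 Thermal stability values are relative to control samples and come from duplicates. They are expressed as log2 fold changes. For measurement, K562 cells (2×10^6 cells/mL) received 10 μM compound for 30 min, and aliquots were heated for 3 min over 48°C-58°C, pooled, and extracted at 4°C in PBS with 0.5% NP-40. Soluble protein, the supernatant after 21,000xg for 90 min, was quantified by TMTpro 16plex LC-MS/MS with equalised channel sums.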

crizotinib = compound: C[C@@H](Oc1cc(-c2cnn(C3CCNCC3)c2)cnc1N)c1c(Cl)ccc(F)c1Cl [crizotinib]
Summary of the method: as §1

[2] = compound: C[C@@H]1COCCN1C2=NC(=NC(=C2)C3(CC3)S(=O)(=O)C)C4=C5C=CNC5=CC=C4
Summary of the method: as §1

[3] = compound: C[C@H](C1=CC=C(C=C1)C(=O)NC2=C3C=CNC3=NC=C2)N
Summary of the method: as §1

duvelisib = compound: C[C@H](Nc1ncnc2nc[nH]c12)c1cc2cccc(Cl)c2c(=O)n1-c1ccccc1 [duvelisib]
Summary of the method: as §1

gandotinib = compound: Cc1cc(Nc2cc(CN3CCOCC3)c3nc(C)c(Cc4ccc(Cl)cc4F)n3n2)n[nH]1 [gandotinib]
Summary of the method: as §1

tozasertib = compound: Cc1cc(Nc2cc(N3CCN(C)CC3)nc(Sc3ccc(NC(=O)C4CC4)cc3)n2)n[nH]1 [tozasertib]
Summary of the method: as §1

[4] = compound: Cc1cc(SCc2sc(-c3ccc(C(F)(F)F)cc3)nc2C)ccc1OCC(=O)O
Summary of the method: as §1

doramapimod = compound: Cc1ccc(-n2nc(C(C)(C)C)cc2NC(=O)Nc2ccc(OCCN3CCOCC3)c3ccccc23)cc1 [doramapimod]
Summary of the method: as §1

ispinesib = compound: Cc1ccc(C(=O)N(CCCN)[C@@H](c2nc3cc(Cl)ccc3c(=O)n2Cc2ccccc2)C(C)C)cc1 [ispinesib]
Summary of the method: as §1

bafetinib = compound: Cc1ccc(NC(=O)c2ccc(CN3CC[C@H](N(C)C)C3)c(C(F)(F)F)c2)cc1Nc1nccc(-c2cncnc2)n1 [bafetinib]
Summary of the method: as §1

[5] = compound: Cc1cccc(CC(=O)N2CCc3c2ccc(-c2cn(C)c4ncnc(N)c24)c3F)n1
Summary of the method: as §1

nilotinib = compound: Cc1cn(-c2cc(NC(=O)c3ccc(C)c(Nc4nccc(-c5cccnc5)n4)c3)cc(C(F)(F)F)c2)cn1 [nilotinib]
Summary of the method: as §1

[6] = compound: Cc1nc(Nc2n[nH]c3c2CN(C(=O)N[C@H](CN(C)C)c2ccccc2)C3(C)C)c2sccc2n1
Summary of the method: as §1

dasatinib = compound: Cc1nc(Nc2ncc(C(=O)Nc3c(C)cccc3Cl)s2)cc(N2CCN(CCO)CC2)n1 [dasatinib]
Summary of the method: as §1

[7] = compound: Cc1ncc(-c2ccnc(Nc3ccc(S(C)(=O)=O)cc3)n2)n1C(C)C
Summary of the method: as §1

[8] = compound: Cn1cc(-c2ccc3c(c2)CCN3C(=O)Cc2cccc(C(F)(F)F)c2)c2c(N)ncnc21
Summary of the method: as §1

[9] = compound: Cn1cc(-c2ccc3nnc(C(F)(F)c4ccc5ncccc5c4)n3n2)cn1
Summary of the method: as §1

tipifarnib = compound: Cn1cncc1[C@@](N)(c1ccc(Cl)cc1)c1ccc2c(c1)c(-c1cccc(Cl)c1)cc(=O)n2C [tipifarnib]
Summary of the method: as §1

mubritinib = compound: FC(F)(F)c1ccc(/C=C/c2nc(COc3ccc(CCCCn4ccnn4)cc3)co2)cc1 [mubritinib]
Summary of the method: as §1

Sequence of UniProt Q9HAW4 (Q9HAW4 whole entry, looked up): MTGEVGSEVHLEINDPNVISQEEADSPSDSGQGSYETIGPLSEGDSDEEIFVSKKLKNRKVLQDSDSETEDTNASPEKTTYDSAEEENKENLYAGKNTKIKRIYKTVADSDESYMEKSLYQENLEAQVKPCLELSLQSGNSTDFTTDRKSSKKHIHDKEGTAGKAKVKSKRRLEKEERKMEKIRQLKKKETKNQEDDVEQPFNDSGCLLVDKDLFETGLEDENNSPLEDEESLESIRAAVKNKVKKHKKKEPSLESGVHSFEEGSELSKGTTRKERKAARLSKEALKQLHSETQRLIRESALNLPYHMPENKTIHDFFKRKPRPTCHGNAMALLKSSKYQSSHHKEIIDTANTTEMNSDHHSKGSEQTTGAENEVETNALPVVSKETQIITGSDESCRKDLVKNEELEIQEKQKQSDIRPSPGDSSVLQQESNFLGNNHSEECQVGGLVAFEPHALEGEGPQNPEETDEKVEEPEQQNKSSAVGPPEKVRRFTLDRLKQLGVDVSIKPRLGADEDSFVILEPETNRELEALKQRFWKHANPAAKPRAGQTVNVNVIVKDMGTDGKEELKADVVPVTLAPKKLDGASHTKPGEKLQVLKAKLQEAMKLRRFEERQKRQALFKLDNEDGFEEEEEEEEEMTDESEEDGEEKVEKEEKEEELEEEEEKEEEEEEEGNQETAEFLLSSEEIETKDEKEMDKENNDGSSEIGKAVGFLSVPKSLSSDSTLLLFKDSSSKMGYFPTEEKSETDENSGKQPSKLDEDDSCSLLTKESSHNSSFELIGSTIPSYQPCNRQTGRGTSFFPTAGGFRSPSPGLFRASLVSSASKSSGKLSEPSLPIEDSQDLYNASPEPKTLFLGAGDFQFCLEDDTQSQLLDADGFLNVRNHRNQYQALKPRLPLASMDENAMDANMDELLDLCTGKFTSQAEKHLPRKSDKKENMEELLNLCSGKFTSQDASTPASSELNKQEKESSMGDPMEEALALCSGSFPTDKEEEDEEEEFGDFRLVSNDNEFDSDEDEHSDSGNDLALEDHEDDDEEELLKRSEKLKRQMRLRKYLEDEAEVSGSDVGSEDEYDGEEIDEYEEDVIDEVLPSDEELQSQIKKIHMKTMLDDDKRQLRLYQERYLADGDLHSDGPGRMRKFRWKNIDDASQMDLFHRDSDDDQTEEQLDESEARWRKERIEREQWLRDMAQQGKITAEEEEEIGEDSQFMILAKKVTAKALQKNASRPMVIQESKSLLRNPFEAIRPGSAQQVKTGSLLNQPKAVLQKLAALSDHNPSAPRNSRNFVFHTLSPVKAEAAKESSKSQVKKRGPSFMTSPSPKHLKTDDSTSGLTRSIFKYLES
Sequence of UniProt Q9P0B6 (Q9P0B6 whole entry, looked up): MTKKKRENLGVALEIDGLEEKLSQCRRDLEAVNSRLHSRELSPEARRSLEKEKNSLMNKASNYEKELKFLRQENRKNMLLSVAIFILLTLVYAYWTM
Sequence of UniProt P51790 (P51790 whole entry, looked up): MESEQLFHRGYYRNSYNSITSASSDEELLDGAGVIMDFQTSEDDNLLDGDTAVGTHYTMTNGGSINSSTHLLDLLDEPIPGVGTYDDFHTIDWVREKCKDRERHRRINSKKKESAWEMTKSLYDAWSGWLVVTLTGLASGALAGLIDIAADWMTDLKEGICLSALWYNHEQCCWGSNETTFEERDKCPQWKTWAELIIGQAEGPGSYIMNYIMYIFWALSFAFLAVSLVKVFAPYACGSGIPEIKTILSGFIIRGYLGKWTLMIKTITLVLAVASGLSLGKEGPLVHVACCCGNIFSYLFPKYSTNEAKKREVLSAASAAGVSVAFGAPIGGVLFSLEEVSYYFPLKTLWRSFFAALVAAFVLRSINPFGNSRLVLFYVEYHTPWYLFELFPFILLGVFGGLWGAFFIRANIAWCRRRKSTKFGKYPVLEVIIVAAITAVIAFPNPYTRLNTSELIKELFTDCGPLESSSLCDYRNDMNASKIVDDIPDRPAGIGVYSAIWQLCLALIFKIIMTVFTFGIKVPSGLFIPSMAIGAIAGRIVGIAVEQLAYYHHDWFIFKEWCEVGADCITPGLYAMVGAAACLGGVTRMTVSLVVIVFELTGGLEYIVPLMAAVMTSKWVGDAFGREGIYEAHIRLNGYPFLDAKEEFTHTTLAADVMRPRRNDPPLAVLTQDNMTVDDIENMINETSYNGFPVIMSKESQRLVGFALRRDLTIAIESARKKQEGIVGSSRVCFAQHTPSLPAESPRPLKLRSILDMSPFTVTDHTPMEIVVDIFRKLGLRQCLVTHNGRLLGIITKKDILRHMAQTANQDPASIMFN
Sequence of UniProt P21127 (P21127 whole entry, looked up): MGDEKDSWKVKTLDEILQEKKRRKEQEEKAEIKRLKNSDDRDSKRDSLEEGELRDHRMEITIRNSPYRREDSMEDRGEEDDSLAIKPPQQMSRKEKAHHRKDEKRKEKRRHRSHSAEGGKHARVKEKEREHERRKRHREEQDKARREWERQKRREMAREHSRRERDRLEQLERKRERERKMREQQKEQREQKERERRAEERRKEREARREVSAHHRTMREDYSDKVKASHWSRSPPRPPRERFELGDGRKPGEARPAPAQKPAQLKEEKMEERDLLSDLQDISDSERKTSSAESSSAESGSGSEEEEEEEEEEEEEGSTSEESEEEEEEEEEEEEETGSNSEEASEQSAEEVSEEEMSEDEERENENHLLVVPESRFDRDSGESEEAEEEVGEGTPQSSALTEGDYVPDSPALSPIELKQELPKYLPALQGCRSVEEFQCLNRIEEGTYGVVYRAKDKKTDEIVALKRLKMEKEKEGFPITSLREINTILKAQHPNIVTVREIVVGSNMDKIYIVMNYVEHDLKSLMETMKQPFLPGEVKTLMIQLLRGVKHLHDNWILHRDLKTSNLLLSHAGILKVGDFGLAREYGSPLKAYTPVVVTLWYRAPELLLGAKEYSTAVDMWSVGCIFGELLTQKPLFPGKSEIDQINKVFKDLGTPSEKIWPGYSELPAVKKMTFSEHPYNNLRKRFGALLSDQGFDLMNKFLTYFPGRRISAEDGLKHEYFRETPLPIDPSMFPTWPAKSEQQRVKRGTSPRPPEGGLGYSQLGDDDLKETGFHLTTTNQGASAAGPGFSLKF
Sequence of UniProt O76031 (O76031 whole entry, looked up): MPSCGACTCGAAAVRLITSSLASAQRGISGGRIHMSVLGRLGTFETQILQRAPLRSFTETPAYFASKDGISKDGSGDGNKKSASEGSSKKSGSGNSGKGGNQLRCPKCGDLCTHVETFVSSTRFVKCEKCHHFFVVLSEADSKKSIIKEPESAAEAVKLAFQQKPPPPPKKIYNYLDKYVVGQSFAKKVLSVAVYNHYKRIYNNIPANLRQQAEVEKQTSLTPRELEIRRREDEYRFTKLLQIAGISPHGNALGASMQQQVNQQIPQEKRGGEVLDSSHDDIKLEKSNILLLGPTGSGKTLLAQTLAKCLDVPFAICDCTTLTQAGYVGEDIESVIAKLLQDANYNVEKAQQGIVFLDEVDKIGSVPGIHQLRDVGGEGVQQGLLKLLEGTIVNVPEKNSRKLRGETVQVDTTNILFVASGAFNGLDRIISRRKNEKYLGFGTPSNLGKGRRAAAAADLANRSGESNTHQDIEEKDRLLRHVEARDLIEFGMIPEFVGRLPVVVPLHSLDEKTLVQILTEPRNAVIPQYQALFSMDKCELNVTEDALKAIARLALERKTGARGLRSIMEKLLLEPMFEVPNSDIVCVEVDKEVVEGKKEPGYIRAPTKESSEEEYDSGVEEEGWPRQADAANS
Sequence of UniProt Q8IWX8 (Q8IWX8 whole entry, looked up): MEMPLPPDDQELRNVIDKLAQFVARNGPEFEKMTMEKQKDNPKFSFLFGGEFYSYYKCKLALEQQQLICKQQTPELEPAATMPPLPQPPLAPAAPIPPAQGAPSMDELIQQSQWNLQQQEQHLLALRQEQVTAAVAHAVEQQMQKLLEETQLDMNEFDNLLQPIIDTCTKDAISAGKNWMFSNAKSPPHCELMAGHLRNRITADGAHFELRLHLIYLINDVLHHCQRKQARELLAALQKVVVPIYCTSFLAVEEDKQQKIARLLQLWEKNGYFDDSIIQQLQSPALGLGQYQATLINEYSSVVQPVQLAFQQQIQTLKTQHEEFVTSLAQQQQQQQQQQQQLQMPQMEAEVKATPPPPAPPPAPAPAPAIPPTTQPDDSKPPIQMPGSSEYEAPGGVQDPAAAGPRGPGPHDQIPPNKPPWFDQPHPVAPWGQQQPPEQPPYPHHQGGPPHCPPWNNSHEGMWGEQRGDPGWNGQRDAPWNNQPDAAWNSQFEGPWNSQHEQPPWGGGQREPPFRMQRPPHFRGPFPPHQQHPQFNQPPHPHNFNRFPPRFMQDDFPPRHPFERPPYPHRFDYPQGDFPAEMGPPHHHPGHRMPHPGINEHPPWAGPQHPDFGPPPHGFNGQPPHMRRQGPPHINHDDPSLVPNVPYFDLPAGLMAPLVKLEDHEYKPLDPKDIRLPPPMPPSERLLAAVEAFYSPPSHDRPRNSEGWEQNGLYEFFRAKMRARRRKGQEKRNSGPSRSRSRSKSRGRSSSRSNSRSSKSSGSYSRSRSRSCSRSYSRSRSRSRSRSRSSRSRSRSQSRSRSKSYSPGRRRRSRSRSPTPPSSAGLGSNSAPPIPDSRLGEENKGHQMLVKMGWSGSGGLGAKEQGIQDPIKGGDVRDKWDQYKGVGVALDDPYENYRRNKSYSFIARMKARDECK
Sequence of UniProt P06493 (P06493 whole entry, looked up): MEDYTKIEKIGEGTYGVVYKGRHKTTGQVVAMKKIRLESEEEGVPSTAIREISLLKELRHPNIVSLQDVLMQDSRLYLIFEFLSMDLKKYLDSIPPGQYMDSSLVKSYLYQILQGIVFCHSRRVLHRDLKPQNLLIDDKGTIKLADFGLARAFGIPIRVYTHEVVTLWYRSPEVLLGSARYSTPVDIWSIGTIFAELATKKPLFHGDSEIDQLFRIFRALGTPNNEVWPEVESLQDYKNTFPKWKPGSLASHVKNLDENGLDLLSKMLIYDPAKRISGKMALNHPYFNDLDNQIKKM
Sequence of UniProt Q5JTJ3 (Q5JTJ3 whole entry, looked up): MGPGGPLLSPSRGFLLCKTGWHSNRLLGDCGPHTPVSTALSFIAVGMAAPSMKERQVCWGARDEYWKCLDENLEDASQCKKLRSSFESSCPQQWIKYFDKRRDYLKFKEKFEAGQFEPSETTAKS

Row | Target | log2 fold change [1] | log2 fold change (crizotinib) | log2 fold change [2] | log2 fold change [3] | log2 fold change (duvelisib) | log2 fold change (gandotinib) | log2 fold change (tozasertib) | log2 fold change [4] | log2 fold change (doramapimod) | log2 fold change (ispinesib) | log2 fold change (bafetinib) | log2 fold change [5] | log2 fold change (nilotinib) | log2 fold change [6] | log2 fold change (dasatinib) | log2 fold change [7] | log2 fold change [8] | log2 fold change [9] | log2 fold change (tipifarnib) | log2 fold change (mubritinib)
1 | COA6 isoform 2 (UniProt Q5JTJ3) | 0.026 | -0.001 | -0.07 | -0.155 | 0.068 | 0.082 | 0.109 | 0.159 | 0 | 0.035 | -0.093 | 0.002 | -0.064 | 0.02 | -0.017 | 0.012 | -0.097 | 0.035 | -0.008 | 0.041
2 | CDK11B (UniProt P21127) | 0.025 | 1.24 (active) | 0.052 | 0.166 | 0.099 | 0.105 | 0.018 | 0.007 | 0 | 0.022 | 0.027 | -0.009 | 0.106 | -0.038 | 0.014 | -0.036 | 0.007 | 0.228 | 0.104 | 0.085
3 | CD53 (UniProt P19397) | 0.101 | 0.047 | 0.005 | -0.084 | 0.234 | -0.016 | -0.165 | -0.11 | 0.103 | 0.023 | 0.091 | -0.418 (active) | 0.069 | 0.002 | 0.078 | -0.003 | 0.145 | 0.125 | 0.057 | 0.081
4 | CCDC167 (UniProt Q9P0B6) | -0.08 | 0.025 | 0.071 | 0.135 | 0.263 | 0.181 | -0.121 | -0.214 | 0.034 | -0.344 (active) | -0.024 | -0.057 | -0.03 | -0.035 | 0.193 | 0.026 | -0.185 | -0.018 | 0.142 | -0.043
5 | CDK12 (UniProt Q9NYV4) | -0.056 | -0.054 | -0.362 | 0.376 | -0.161 | -1.11 (active) | -0.125 | 0.051 | 0.299 | 0 | 0.298 | 0.079 | 0.136 | -0.631 (active) | 0.23 | -0.301 | -0.484 | -0.123 | 0.156 | -0.043
6 | CALB1 (UniProt P05937) | 0.033 | -0.166 | 0.015 | -0.039 | -0.031 | -0.038 | 0.022 | 0.017 | -0.006 | -0.105 | -0.076 | -0.018 | -0.018 | 0.025 | 0.014 | -0.015 | 0.013 | 0.046 | 0 | 0.01
7 | CDK1 (UniProt P06493) | 0.005 | -0.128 | -0.005 | -0.019 | 0.021 | -0.171 | -0.057 | 0 | -0.031 | 0.033 | 0.002 | -0.022 | 0.022 | -0.196 | -0.092 | -0.199 | -0.067 | -0.023 | -0.019 | 0.083
8 | CLPX (UniProt O76031) | 0.061 | 0.291 (active) | 0.027 | 0.004 | 0.004 | 0.003 | -0.012 | -0.05 | -0.002 | 0.018 | 0.008 | -0.074 | -0.006 | 0.042 | 0.006 | -0.019 | -0.012 | 0.032 | 0.052 | -0.048
9 | CLSPN (UniProt Q9HAW4) | -0.028 | 0.039 | -0.04 | -0.046 | -0.045 | 0.047 | 0.049 | -0.104 | 0.001 | 0.107 | -0.071 | -0.035 | 0.018 | -0.011 | 0.094 | -0.123 | -0.021 | -0.03 | 0.045 | 0.053
10 | CHKA (UniProt P35790) | -0.022 | 0.075 | -0.034 | 0.046 | -0.002 | 0.009 | -0.013 | -0.012 | -0.011 | 0.048 | 0.123 | -0.023 | 0.178 | 0.149 | 0.07 | 0.088 | -0.02 | -0.081 | -0.026 | -0.024
11 | CCAR1 (UniProt Q8IX12) | 0.004 | -0.238 | 0.034 | -0.016 | 0.012 | -0.263 (active) | -0.063 | 0.067 | -0.03 | -0.102 | 0.036 | 0.036 | -0.055 | -0.033 | -0.112 | -0.095 | 0.079 | 0.019 | -0.091 | 0.122
12 | CBS (UniProt P35520) | -0.024 | 0.044 | 0.023 | -0.054 | 0.027 | -0.033 | -0.032 | -0.031 | -0.076 | -0.019 | -0.031 | -0.029 | 0.025 | -0.012 | 0.018 | -0.003 | 0.079 | 0.035 | -0.023 | 0.056
13 | CHERP (UniProt Q8IWX8) | -0.087 | -0.108 | 0.109 | 0.009 | -0.025 | -0.047 | 0.08 | 0.138 | 0.01 | -0.004 | 0.057 | 0.092 | -0.13 | -0.353 | -0.086 | 0.011 | 0.011 | 0.025 | 0.005 | -0.07
14 | CLCN3 (UniProt P51790) | -0.05 | -0.191 | 0.012 | -0.003 | 0.046 | -0.062 | 0.04 | -0.006 | -0.03 | -0.549 (active) | -0.112 | -0.022 | -0.007 | 0.04 | 0.019 | -0.027 | 0.03 | 0.049 | 0.015 | 0.024
15 | CHD4 isoform 2 (UniProt Q14839) | -0.02 | -0.08 | 0.098 | 0.057 | -0.021 | -0.009 | 0.233 | 0.186 | 0.014 | -0.05 | 0.068 | -0.018 | -0.143 | -0.267 | -0.059 | -0.137 | -0.063 | -0.002 | -0.083 | -0.06
16 | CSTF2 (UniProt P33240) | 0.016 | 0.075 | 0.14 | -0.042 | 0.029 | 0.048 | 0.033 | -0.011 | 0.028 | 0.068 | -0.05 | -0.061 | -0.029 | 0.074 | 0.007 | 0.047 | -0.011 | -0.014 | 0.028 | -0.046
